# Screening data deposited in PubChem BioAssay by several laboratories.
# GalR3 antagonist – human GalR3 antagonism; O60755; HEK293 GalR3-CNG cAMP membrane potential fluorescence; galR3 body fused to GalR1 C-terminus; inhibition, % at 3 µM; 360,000 tested, 0.44% active;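 active means inhibition above the screen-wide average plus 3 SD, cut at about 13% in these data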;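 further: forskolin and galanin both at EC90 stimulate the cells; cAMP rise reported by CNG channel membrane potential dye signal; 0% = forskolin plus galanin with DMSO and 100% = forskolin alone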
# Target sequence (O60755 1-299 limits assumed): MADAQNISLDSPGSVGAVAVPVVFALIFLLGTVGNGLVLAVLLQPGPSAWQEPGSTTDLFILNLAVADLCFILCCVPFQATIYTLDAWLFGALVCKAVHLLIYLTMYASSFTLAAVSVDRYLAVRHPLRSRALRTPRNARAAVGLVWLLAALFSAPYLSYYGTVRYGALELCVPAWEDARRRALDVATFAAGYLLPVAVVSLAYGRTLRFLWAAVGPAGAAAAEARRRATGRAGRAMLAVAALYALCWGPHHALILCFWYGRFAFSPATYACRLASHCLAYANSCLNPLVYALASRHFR
# SMARCA2 activ – increases SMARCA2 function in MMTV reporter cells; MG213 cells, MMTV-luciferase reporter, dexamethasone, overnight; AID 652017; 370,000 tested, 1% active; activation, % at 9.1 µM; in the data active means activation above about 7.8%;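 further: 0% = vehicle wells and 100% = reference activator wells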
# COUP-TFII inh – blocks human COUP-TFII nuclear receptor; HEK293T NGFI-A luciferase reporter, luminescence; inhibition, % at 8.6 µM; 370,000 tested, 0.7% active; AID 686940;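 active means inhibition above a per-plate cutoff, mean inhibition of test wells between control levels plus 3 SD, cut at about 38% in these data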;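 further: cells cotransfected with COUP-TFII expression vector driving the NGFI-A reporter; 0% = median of COUP-TF2 test wells and 100% = reporter-only cells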
# H9c2 protect – modulators protecting cardiomyocytes from myocardial damage; H9c2 cardiomyocytes, H2O2 injury protection, ATPLite, 2 h; protection from H2O2 cell death, % at 20 µM; 360,000 tested, 0.63% active;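 active means compounds giving at least 50% protection of heart cells from peroxide-induced death in the single-dose screen, raw or plate-pattern-corrected value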;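 further: 0% = DMSO wells with peroxide and 100% = DMSO wells without peroxide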
# FXN GAA850 act – increases GAA850 frataxin promoter reporter activity; HEK293 lucGAA850 FXN promoter luciferase reporter, 24 h; percent of 10 µM SAHA response; activation, % at 6 µM; 360,000 tested, 0.56% active;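 active means activation above the average of all compounds screened plus 3 SD, cutoff fixed separately per campaign, cut at about 7.5% in these data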;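 further: 0% = DMSO wells and 100% = 10 µM SAHA wells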
# Gli-Sufu antag – antagonists of Gli-Sufu signaling. 340,000 tested, 0.74% active. Sufu-KO-LIGHT fibroblasts, Gli luciferase reporter luminescence. inhibition, % at 5 µM;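 active means inhibition above about 55%, limit read from the data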;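 further: 0% = DMSO-treated cells and 100% = wells with medium but no cells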
# VP16 Luc counter – inhibits VP16 reporter, flagging COUP-TFII antagonist hits | inhibition, % at 8.5 µM | HEK293 Gal4-VP16 luciferase reporter, luminescence | AID 687007 | shares compounds with COUP-TFII inh | 2,500 tested, 25% active; in the data active means inhibition above about 13%
# NR2F2 inh conf – confirmation of human COUP-TFII (NR2F2) inhibitors; shares compounds with COUP-TFII inh; HEK293 NGFI-A luciferase reporter, luminescence; inhibition, % at 8.5 µM; 2,500 tested, 45% active; AID 687008;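 active means mean inhibition over three repeats above a set limit taken from the earlier primary screen, cut at about 38% in these data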;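 further: 100% = cells given the luciferase reporter alone without the COUP-TF2 vector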
# Numbers without * were called inactive; x = no result given; ! = a repeat was not active. In the library only some 3.4% were active in any assay of this set; here they are far more common.
SMILES,GalR3 antagonist,SMARCA2 activ,COUP-TFII inh,H9c2 protect,FXN GAA850 act,Gli-Sufu antag,VP16 Luc counter,NR2F2 inh conf
O=c1[nH]c(Cc2ccccc2)nc2ccccc12,0,-1,7,6,1,2,x,x
COC1=CC(=O)c2nc(Cl)ccc2C1=O,-10,-15,38*,-16,x,x,35*,26
COC(=O)c1ccc2nccnc2c1,-2,-1,-2,1,1,1,x,x
CCOC(=O)c1cc2c(=O)n3cccc(C)c3nc2n(CC2CCCO2)c1=NC(C)=O (centres undefined),-7,1,73*!,11,0,3,-5,-8
COc1cc(/C=C(/C#N)c2nc3ccccc3[nH]2)ccc1OCc1ccc(C(=O)O)o1,-4,2,-10,0,1,-10,x,x
O=c1[nH]c(N2CCOCC2)nc2c1CCCC2,-5,-1,6,44,-1,0,x,x
CN(CC(=O)Nc1ccc2c(c1)OCCO2)Cc1nc2ccccc2c(=O)[nH]1,-3,-1,16,21,0,-10,x,x
Nc1nc(F)nc2c1ncn2[C@@H]1O[C@H](CO)[C@@H](O)[C@H]1O,-8,-12,82*,-12,-14,71*,55*,65*
CCc1ccccc1NC(=O)NC(C)c1ccc2c(c1)OCO2 (centres undefined),3,-2,-11,2,-1,-14,x,x
COc1cccc(C(=O)Nc2nnc(SCC(=O)NC3CCCC3)s2)c1,4,1,-12,-17,0,-23,x,x
Cc1onc(-c2c(F)cccc2Cl)c1C(=O)OCn1nnc2ccccc2c1=O,-6,-2,9,6,0,4,x,x
CC(=O)CSc1nc2ccc(Nc3nc(N4CCOCC4)nc(N4CCOCC4)n3)cc2s1,-4,0,0,-1,1,-3,x,x
CCOc1cc(CNCc2ccncc2)cc(Br)c1OCc1ccccc1F,-4,-3,38*,-22,-1,1,11,34
O=C(Nc1cccnc1)c1ccc(CN2CCc3ccccc3C2)cc1,0,-6,42*,0,-1,1,-14,10
O=C(CNc1cccc(S(=O)(=O)N2CCCCC2)c1)Nc1ccc(C(F)(F)F)cc1,-5,-5,38*,0,-1,x,-1,5
CC1Cc2ccccc2N1c1ncnc(N)c1[N+](=O)[O-] (centres undefined),6,-7,47*,-12,-11,-12,21*,34
Cc1ccc(C)c(N2CCN(C(=O)CCS(=O)(=O)c3ccc4c(c3)NC(=O)CO4)CC2)c1,-9,-3,42*,-4,-3,12,5,23
Cc1ccc(-c2csc(N3CCN(CCCn4c(-c5ccncc5)nc5ccccc54)CC3)n2)cc1,3,0,53*,46,-2,19,1,29
O=C(CCCN1C(=O)/C(=C/c2ccccc2Cl)SC1=S)NNC(=O)c1ccc(Cl)cc1Cl,-2,-12,72*,13,-12,26,39*,42*
C(=NN1CCCCCC1)c1ccccc1,-5,4,-3,-6,-2,-4,x,x
CCOC(=O)c1c(NC(=S)N2CCN(C)CC2)sc2c1CCN(C(=O)OCC)C2,-2,-5,39*,13,-2,9,1,8
COc1ccc(Cl)cc1/C=C/c1ccc2cccc(O)c2n1,-7,6,-6,41,2,7,x,x
O=C1CSc2ccc(C(=O)N3CCCC(C(=O)N4CCN(c5ccc(F)cc5)CC4)C3)cc2N1 (centres undefined),x,-3,17,x,x,x,x,x
O=C(C1CCCN(S(=O)(=O)c2ccccc2)C1)N1CCCc2ccccc21 (centres undefined),-1,-3,37*,4,-1,-3,-10,8
COc1cc2c(cc1OC)C(c1ccc(-c3ccc(Cl)cc3Cl)o1)=NCC2,-5,-6,62*,-17,-6,10,0,42*
SMILES,GalR3 antagonist,SMARCA2 activ,COUP-TFII inh,H9c2 protect,FXN GAA850 act,Gli-Sufu antag,VP16 Luc counter,NR2F2 inh conf
COC(=O)Cn1c(=NC(=O)c2nc3ccccc3s2)sc2cc(S(N)(=O)=O)ccc21,-9,3,-17,1,2,8,x,x
COc1cccc(N2CCN(S(=O)(=O)c3ccc4c(c3)oc(=O)n4C)CC2)c1,1,-3,-11,-1,3,8,x,x
C[C@@H]1C(=O)N2N=Cc3ccccc3[C@H]2N2N=Cc3ccccc3[C@@H]12,x,-3,-7,x,x,x,x,x
COc1ccc(NC(=O)COc2ccccc2Cc2ccccc2)cc1S(N)(=O)=O,-8,-4,44*,-7,-3,28,-3,13
O=C1CC(c2ccc3c(c2)OCO3)Sc2nc3ccccc3n21 (centres undefined),-6,-1,42*,-16,-8,-35,-72,36
CC(C)[C@H](NC(=O)c1ccc(Br)cc1)C(=O)NC1CCCCC1,0,0,-13,-3,2,-11,x,x
CCOC(=O)CSc1ccc(-c2nc3ccccc3[nH]2)cn1,-8,0,-4,-8,1,1,x,x
CCCCN1C=CC(=C2C(=O)c3ccccc3C2=O)C=C1,-1,-9,80*,-12,-13,x,67*,67*
CCCCC(CCCC)=N/N=C/c1c(O)n(CC)c2cc(C3=NNC(=O)CC3)ccc12,10,1,6,19,1,7,x,x
CC(C)Cc1ccc(C(C)C(=O)Nc2ccccc2O)cc1 (centres undefined),-1,-6,49*,-15,-3,38,7,50*
O=C(COc1ccccc1/C=C1\SC(=O)NC1=O)Nc1ccccc1,-4,-3,10,-7,2,0,x,x
Clc1ccc(CN(Cc2ccccc2)C(c2cccs2)c2nnnn2C2CCCC2)cc1 (centres undefined),-2,-4,2,-14,-1,6,x,x
O=C(O)c1ccccc1C(=O)Nc1ccc(Oc2ccc3ccccc3c2)cc1,-2,-8,66*,-3,-9,1,9,7
N#Cc1cc2c(nc1SCC(=O)N1CCOCC1)CCCCC2,0,-5,53*,3,-11,30,55*,77*
CC(C)N1C(=O)C(=O)N(CC(=O)N2c3ccccc3NC(=O)CC2C)C1=O (centres undefined),-3,0,-7,-3,2,-8,x,x
COc1cc(CC(=O)Nc2cccc(S(=O)(=O)N(C)c3ccccc3)c2)cc(OC)c1OC,-2,-4,39*,-11,1,4,7,20
